High-throughput results: PubChem BioAssay, several laboratories
Only some compounds are listed: those with a hit (about 2.3% of all), similar ones and a draw of the others.
Rpn11 block: inhibitors of human proteasome Rpn11; O00487; human 26S proteasome, Ub4-pepOG fluorescence polarization; 20S core pre-blocked with epoxomicin; inhibition, % at 20 µM; 360,000 tested, 0.59% active;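 active = inhibition at 20 µM, scaled to each plate's controls, above about 33%, limit read from the data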
Calb FLC: affects C. albicans growth with fluconazole | C. albicans CaCi-2 (fluconazole-resistant clinical isolate) + fluconazole, Alamar Blue growth, 48 h | growth inhibition, % (no concentration beside the values) | 300,000 tested, 0.57% active;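 active = growth inhibition above about 58% in most replicates, limit read from the data, passing the limit was not always enough; inconclusive = exactly half the replicates above a set limit; inactive = most replicates below a set limit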;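 also: all wells also contain fluconazole at 8 µg/ml as a sub-toxic cotreatment; 0% = median of DMSO wells and 100% = median of geldanamycin control wells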
TPT1 inh: blocks Candida albicans tRNA 2'-phosphotransferase; 300,000 tested, 0.81% active; recombinant caTPT1, FP RNA substrate dephosphorylation; inhibition, % at 5 µM;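 active = inhibition above the mean of all tested compounds plus 3 SD, set per screening campaign, cut at about 24% in these data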;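 also: plate controls were DMSO alone for no effect and ferristatin control at 100 nM for full effect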
IDE inh: inhibits human insulin-degrading enzyme in HEK cells; FAbetaB cleavage, fluorescence polarization; AID 434962; 320,000 tested, 0.41% active; inhibition, % at 5.59 µM;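 active = percent inhibition above the average of all tested compounds plus 3 SD, set per screening campaign, cut at about 16% in these data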;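 also: IDE supplied by intact live HEK cells; FP after avidin binding of uncleaved biotin substrate so inhibition keeps polarization high; 0% = DMSO wells and 100% = 60 µM reference IDE inhibitor Ii1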
IDE act: IDE (human) activation, cell-based | 340,000 tested, 0.073% active | activation, % at 5.96 µM | HEK cells, FAbeta-B cleavage, fluorescence polarization; 0% vehicle, 100% cell-free pure enzyme wells;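 active = activation above the mean of all tested compounds plus 3 SD, set per screening campaign, cut at about 17% in these data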
Rin1-Abl PPI inh: human Rin1-Abl interaction inhibition. P00519+Q13671. TR-FRET Rin1/Abl binding, biochemical. AID 588664. 360,000 tested, 0.4% active. inhibition, % at 7.35 µM; in the data active = inhibition above about 5%, passing the limit was not always enough
caTPT1 confirm: TPT1 (C. albicans) inhibition, confirmation. shares compounds with TPT1 inh. recombinant caTPT1, fluorescence polarization, RNase T1 coupled. inhibition, % at 5 µM. 2,400 tested, 74% active;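 active = inhibition above the primary screen limit, the mean inhibition of all tested compounds plus 3 SD, cut at about 25% in these data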
RNase T1 counter: counter-screen for TPT1 inhibitors: inhibitors of Aspergillus oryzae RNase T1; inhibition, % at 5 µM; 2,400 tested, 83% active; shares compounds with TPT1 inh; RNase T1 cleavage, fluorescence polarization, 1536-well; AID 2153;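 active = inhibition above the solvent-only control well mean plus 3 SD, limit set per screening run, cut at about 23% in these data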;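 also: plate controls were DMSO wells with enzyme for no effect and wells without RNase T1 for full effect; inhibitors block cleavage so intact labeled substrate keeps polarization high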
The depositor's hits bear a star; ? = inconclusive; . = not tested or not shown; ! = not confirmed by another sample.

SMILES	Rpn11 block	Calb FLC	TPT1 inh	IDE inh	IDE act	Rin1-Abl PPI inh	others
O=C1NC(=O)N(Cc2ccc(F)cc2)C(=O)/C1=C\c1ccc(N2CCCC2)cc1	.	-19.3	82.2*	8.2	-3.0	-3.9	caTPT1 confirm=103.5*;RNase T1 counter=116.6*
CC(C)n1c(=O)c(C=Nc2ccc(Cl)cc2)c(O)n(Cc2ccco2)c1=O	.	-14.8	22.0	5.5	.	.
Cc1cc(C)cc(N2C(=O)/C(=C\c3ccc(N4CCN(C)CC4)o3)C(=O)NC2=S)c1	.	-1.2	140.2*	7.7	.	-4.3	caTPT1 confirm=151.2*;RNase T1 counter=141.4*
O=C(/C=C/c1ccccc1)c1c(O)n(CCc2ccccc2)c(=O)[nH]c1=O	-0.7	4.2	2.8	1.1	1.1	-3.5
O=c1[nH]c(=O)n(Cc2ccco2)c(O)c1/C=N/N1CCCCC1	9.0	12.2	24.4*	0.5	-4.4	-1.8	caTPT1 confirm=29.4*;RNase T1 counter=39.7*
Cc1ccccc1N1C(=O)CC(=O)N(c2ccccc2C)C1=O	33.9	-2.3	30.6*	-4.4	0.2	1.2	caTPT1 confirm=14.7;RNase T1 counter=22.1*
O=C1NC(=O)C(Cc2ccccc2)(Cc2ccccc2)C(=O)N1Cc1ccccc1	2.0	.	.	.	4.3	1.0
O=C1OC(c2ccc([N+](=O)[O-])cc2)=N/C1=C/N1CC2CC(C1)c1cccc(=O)n1C2 (stereo not given)	8.4	-5.3	33.7*	4.5	6.2	-3.3	caTPT1 confirm=42.4*;RNase T1 counter=54.1*
CC(=O)C1CCC2C3C(N4CC4)CC4=CC(=O)CCC4(C)C3CCC12C (stereo not given)	-3.8	.	.	.	0.1	6.0
CC(=O)c1c(C)n(C2CCCCC2)c2ccc(O)cc12	3.4	-2.2	-4.1	3.9	-4.6	-0.1
CN1CCC2(CC1)C(C#N)=C(N)NC(S)=C2C#N	.	18.0	50.5*!	2.8	-1.0	-2.1	caTPT1 confirm=15.7;RNase T1 counter=28.0*
O=C1NC(=O)N(Cc2ccco2)C(=O)/C1=C\c1cccn1CCOc1ccc(Cl)cc1	6.4	-7.6	62.5*	9.4	-2.9	0.1	caTPT1 confirm=15.2;RNase T1 counter=19.3
Cc1cccc(N2C(=O)NC(=O)/C(=C\c3ccc(N4CCOCC4)cc3)C2=O)c1	-1.4	-10.4	10.5	4.8	-7.6	0.5
N[C@@H](CCl)C(=O)O	-0.9	.	0.6	-0.2	0.5	-0.5
COC(=O)C1=C(c2ccc(Cl)c(C(F)(F)F)c2)C[C@@H]2CC[C@H]1N2C(=O)NCc1ccc2c(c1)OCO2	6.7	.	.	-1.4	0.5	0.8
Nc1c(C(=O)NCc2ccco2)c2nc3ccccc3nc2n1Cc1ccccc1	30.7	54.6	3.2	3.7	-1.5	4.4
CCn1c(O)c(C=Nc2ccc(N3CCOCC3)cc2)c(=O)n(CC)c1=S	-154.4	-11.9	66.2*	2.7	-6.7	4.7	caTPT1 confirm=-25.9;RNase T1 counter=-35.6
Cc1ccc(N2C(=O)NC(=O)/C(=C\c3cc(C)n(-c4sc5c(c4C#N)CCCC5)c3C)C2=O)cc1	31.9	?	25.9*	1.1	-3.1	-2.5	caTPT1 confirm=36.1*;RNase T1 counter=49.6*
O=c1[nH]c(=O)n(C2CCCCC2)c(O)c1C=Nc1ccc(N2CCOCC2)cc1	0.5	-6.4	2.2	4.3	2.1	-0.1
O=Cc1c(C(=O)O)n(Cc2ccc(F)cc2Cl)c2ccccc12	7.4	7.1	.	.	-2.9	-0.1
CN1C(=O)C(=Cc2ccc(N3CCCCC3)o2)C(=O)N(C)C1=S	.	14.0	85.2*	8.6	-11.0	-19.9	caTPT1 confirm=104.7*;RNase T1 counter=111.5*
O=c1[nH]c(=S)n(-c2ccc(Cl)cc2)c(O)c1C=Nc1ccc(N2CCOCC2)cc1	-38.1	-5.2	29.9*	5.0	4.6	-2.0	caTPT1 confirm=-49.0;RNase T1 counter=-32.5
COC(=O)C1C(O)C(C)C(O)C(C)/C=C\C=C(/C)C(=O)Nc2c(C)c(OC(C)=O)c3c(c2O)C(=O)C(C)=C2OCOC(=C23)/C(C)=C/C(C)(O)C(O)C(C)C1O (stereo not given)	3.2	14.6	-0.6	1.4	3.6	2.1
CC(=O)c1c(O)n(C)c(=S)n(-c2ccccc2)c1=O	33.1	13.0	45.2*	7.0	5.2	0.7	caTPT1 confirm=29.5*;RNase T1 counter=40.4*
COc1ccc(-[n+]2c(-c3ccccc3)cc(-c3ccccc3)cc2-c2ccccc2)cc1	.	108.4*	-3.5	5.8	.	.
SMILES	Rpn11 block	Calb FLC	TPT1 inh	IDE inh	IDE act	Rin1-Abl PPI inh	others
CCN1C(=O)/C(=C/c2ccc(N(CC)CC)cc2OC)C(=O)NC1=S	24.7	6.8	44.1*	3.3	-11.6	-3.5	caTPT1 confirm=94.7*;RNase T1 counter=101.0*
O=C1CC(=O)N(c2ccccc2F)C(=O)N1	2.9	1.1	8.6	3.2	3.5	5.8
CN(C)c1ccc([N+](=O)[O-])c([N+](=O)[O-])c1	3.7	.	.	.	6.8	-7.5
O=Cc1c(C(=O)O)n(Cc2ccccc2Cl)c2ccccc12	-1.1	9.8	5.4	-1.0	0.8	0.9
Clc1ccc(C[n+]2c(-c3ccccc3)cc(-c3ccccc3)cc2-c2ccccc2)cc1	-45.4	0.7	-0.4	-0.9	0.5	-4.1
O=C1CC(=O)N(c2ccc(Cl)cc2Cl)C(=O)N1	35.8	14.2	37.3*	2.1	-1.0	-2.8	caTPT1 confirm=16.2;RNase T1 counter=24.8*
COc1cc(/C=C/[N+](=O)[O-])ccc1O	-1.2	2.8	-3.5	-0.6	-0.7	4.9
CN(C)c1ccc(/C=C/C=C/c2sc3ccccc3[n+]2C)cc1	16.2	98.0*	4.5	5.1	2.6	-18.8
COC(=O)C1=C(c2cccc(C#N)c2)C[C@@H]2CC[C@H]1N2C(=O)NCCNC(C)=O	2.5	.	.	3.3	-2.3	6.0
Cc1ccc(NC(=O)CSc2nnc([C@@H](N)Cc3c[nH]c4ccccc34)o2)c(C)c1	3.8	109.3*	0.4	2.0	8.8	-0.1
COC(=O)C1=C(c2ccc(OCc3ccccc3)cc2)C[C@@H]2CC[C@H]1N2C	6.7	.	.	.	.	1.9
COC(=O)c1ccc(NC(=O)NC(=O)Oc2ccccc2)cc1	-0.2	.	.	-0.6	0.3	2.8
CN(C)C=C1C(=O)N(C2CCCCC2)C(=O)N(C2CCCCC2)C1=O	-1.2	8.7	28.6*	0.2	6.9	-5.0	caTPT1 confirm=42.9*;RNase T1 counter=57.9*
COc1ccc(C(=O)O)cc1OC	5.7	.	.	.	4.1	-3.3
CCN(CC)c1ccc(C=C2C(=O)N(C)C(=S)N(C)C2=O)o1	.	2.6	93.2*	11.7	-15.5	-7.3	caTPT1 confirm=102.0*;RNase T1 counter=112.4*
CCOc1ccc(-n2c(-c3cccs3)nc3ccccc3c2=O)cc1	2.0	1.8	-2.5	1.3	7.0	3.2
CCCCN=Cc1c(O)n(-c2c(C)cc(C)cc2C)c(=O)[nH]c1=O	22.4	?	32.6*	4.2	1.4	2.4	caTPT1 confirm=33.6*;RNase T1 counter=45.0*
C[N+](C)(C)CC1CCCC(C[N+](C)(C)C)C1=O (stereo not given)	5.3	.	.	.	0.4	1.7
C[C@@H]1C(=O)O[C@H]2[C@H](O)[C@]34[C@@H]5OC(=O)[C@]3(OC3OC(=O)[C@H](O)C34[C@H](C(C)(C)C)[C@@H]5O)[C@@]12O (stereo not given in full)	2.4	.	.	.	6.6	-2.6
O=C1NC(=S)N(c2ccc(Br)cc2)C(=O)/C1=C/N1CCN(C(=O)c2ccco2)CC1	.	-1.3	85.6*	8.3	-3.0	0.7	caTPT1 confirm=37.3*;RNase T1 counter=51.9*
COC(=O)C1=Nc2ccccc2/C1=C\c1c(O)n(-c2ccc(Br)cc2)c(=O)[nH]c1=O	15.4	.	26.7*	5.8	0.6	-1.1	caTPT1 confirm=33.2*;RNase T1 counter=43.5*
O=c1[nH]c(=O)n(Cc2ccccc2Cl)c(O)c1/C=C1/C=CC=N1	24.0	-6.8	29.1*	2.5	-1.1	-2.8	caTPT1 confirm=18.5;RNase T1 counter=22.6*
